The source of these data is PubChem BioAssay (Tox21).

Where “and” joins values, the source holds several entries; their conditions need not be identical. Identical values can stand only once. Results filed as inconclusive are left out. The source holds several records for some structures; these can differ, active in one and inactive in another. Values without a mark were called inactive. Calls of active or inactive are those of the source. Calls follow the shape of the dose curve; as a rule, active = well fitted cell-killing curve with a large enough effect in the repeat runs; inconclusive = weak or mixed curves, or effect the other way; inactive = flat fitted curve, though single readings scatter.
% is scaled to controls: 0 for no effect and ±100 for the full control effect; potency is read from the fitted curve at half-maximal effect.

The test is described as follows: qHTS RealTime-Glo MT Cell Viability Assay in HEK293 cells - 40 hour (AID 1224874). Also: nearly all actives have a fitted effect of over 50% in size. As to conditions: RealTime-Glo luminescence; max response: stronger effect = lower value. The text has this: U.S. Tox21 Program National Center for Advancing Translational Sciences [NCATS] NIH Chemical Genomics Center [NCGC] U.S. Environmental Protection Agency [EPA] National Institutes of Environmental Health Sciences [NIEHS] National Toxicology Program [NTP] U.S. Food and Drug Administration [FDA] Tox21 Assay Overview: Measure of cell viability is critical in the cell-base assay. Analysis of cell viability is necessary for the characterization of cell responses to cytotoxic drugs and environmental stress. A RealTime-Glo MT Cell Viability Assay to monitor cell viability in real time of continues cell culture during 40 hours of compound treatment was used to screen Tox21 10K library compounds in Hek293 cells. The RealTime-Glo MT Cell Viability Assay is a nonlytic, homogeneous, bioluminescent method to measure cell viability in real time using a simple, plate-based method. The assay involves adding NanoLuc luciferase and a cell-permeant prosubstrate to cells in culture. Viable cells reduce the proprietary prosubstrate to generate a substrate for NanoLuc luciferase. This substrate diffuses from cells into the surrounding culture medium, where it is rapidly used by the NanoLuc Enzyme to produce a luminescent signal. The signal correlates with the number of viable cells, making the assay well suited for cytotoxicity studies.
Tox21 Assay Protocol Summary: The mixture of Hek293 cell suspension and reagents were dispensed at 600cells/6 ul/well in 1536-well tissue culture treated black solid bottom plates using a Multidrop dispenser. After the assay plates were incubated at a 37 C/5% CO2 incubator for 5 hours, 23 nL of compounds dissolved in DMSO, positive and negative controls was transferred to the assay plate by a pintool work station. The plates were incubated at 37 C for 40 hours. The luminescence intensity were measured at 0h, 8h, 16h, 24h, 32h and 40h time points using ViewLux plate reader during compound treatment.
For orientation: In qHTS, concentration-response curves come from the screen itself.
Consider `O=C(O)C1C(C(=O)O)C2(Cl)C(Cl)=C(Cl)C1(Cl)C2(Cl)Cl` (stereo not given), for which the max response is 9.62% and 1.68%.

Turning to `CC(C)(C)C(=O)CCl`, the max response is 4.78% and -0.671%.

As to `CCNc1nc(Cl)nc(NC(C)C)n1`, the max response was 2.47% and -5.57%.

Take `Cc1ccc(O)c(C)c1`: the max response is 4.17% and 0.581%.

On to `O=C(O)Cc1ccccc1`, for which the max response is 21.7% and 3.56%.

`Cc1ccc(N=C=O)cc1N=C=O`: the max response is 7.57% and -22.1%.

With `OCC(O)CCl` (stereo not given), the max response was -3.2% and 0.258%.

On to `Nc1ccc([As](=O)(O)O)cc1`, for which the max response was 6.3% and -4.26% and 1.01%.

Turning to `c1ccc2c(c1)CCCC2`, the max response is 1.92% and 10.6%.

For `Clc1cnc(Oc2ccc(Oc3ncc(Cl)cc3Cl)cc2)c(Cl)c1`, the max response was -4.51% and -10.8%.

For the compound `C=CCN=C=S`, the max response is 17.8% and 1.95%.

With `C=CC(=O)OCCCCCC(C)C`, the max response is -0.829% and 3.33%.

As for `C=C(C)C(=O)OCC(CC)CCCC` (stereo not given), the max response is 1.51%.

As to `CC12CC1(C)C(=O)N(c1cc(Cl)cc(Cl)c1)C2=O` (stereo not given), the max response is 1.77% and 7.9%.

For the compound `CNCC(O)c1ccc(O)cc1` (stereo not given), the max response is 4.3% and -3.08%.

As to `O=C(O)C(Br)Br`, the max response was -0.855% and 1.09%.

In the case of `Sc1ccccc1`, the Potency was 39.4 µM (active); the max response is 0.339% and -2.23% and -0.106%.

Take `Cc1cc(Cl)ccc1OC(C)C(=O)O` (stereo not given): the max response was 3.64% and -1.48%.

As to `CCSC(=O)N1CCCCCC1`, the Potency was 12 µM (active) and the max response is 3.34%.

`ClCCOCCCl`: the max response is -3.17% and -5.17%.

For `CCOP(=S)(OCC)Oc1cc(C)nc(C(C)C)n1`, the max response was 2.72% and 7.6% and 1.58%.

Take `O=[N+]([O-])c1ccc(Cl)c(Cl)c1`: the max response was -5.48% and 3.8%.

For the compound `O=C/C=C/c1ccccc1`, the max response was -0.971% and 11.8% and 2.22%.

On to `COc1nc(NC(C)C)nc(NC(C)C)n1`, for which the max response is -0.66% and 0.377%.

In the case of `ClC(Cl)c1ccccc1`, the max response was 4.95% and 0.497%.

Consider `COC(C)(C)CCCC(C)C/C=C/C(C)=C/C(=O)OC(C)C` (stereo not given), for which the max response is 0.0106%.

For the compound `CC(C)CCCCCCOC(=O)c1ccccc1C(=O)OCCCCCCC(C)C`, the max response is 12.6% and 8.04% and 6.43%.

Regarding `COc1cc(-c2ccc(N)c(OC)c2)ccc1N`, the Potency is 37.1 µM (active); the max response was -23.4% and -26.2%.

As for `CCOc1ccc(N)cc1`, the max response was 2.16% and -1.88%.

As to `Nc1ncc([N+](=O)[O-])s1`, the max response was 0.802% and 3.01%.

As to `CN(C)CCC#N`, the max response was 6.53% and 12.6%.

Turning to `CNC(=O)O/N=C/C(C)(C)S(C)=O` (stereo not given), the max response was 16.8% and -17.7%.

With `CN(C)NC(=O)CCC(=O)O`, the max response was 2.52% and 2.58%.

As to `C=CC#N`, the max response was -6.45% and -0.644%.

As for `Cc1ccc(N)cc1`, the max response is -16.7% and 1.44% and -0.523%.

`CNC(=O)O/N=C(\SC)C(=O)N(C)C`: the max response was -3.21% and 9.55%.

Take `Nc1cc(Cl)cc(Cl)c1`: the max response is -2.18% and 1.19%.
